ChEMBL document CHEMBL2218924, “A broad activity screen in support of a chemogenomic map for kinase signalling research and drug discovery” (Biochem J, 2013)

Legend:
[1] = molecular target: Ribosomal protein S6 kinase beta-1 (Homo sapiens) (UniProt P23443); conditions: at 1 µM
[2] = molecular target: Ribosomal protein S6 kinase beta-1 (Homo sapiens) (UniProt P23443); conditions: at 10 µM
[3] = molecular target: Serine/threonine-protein kinase Nek6 (Homo sapiens) (UniProt Q9HC98); conditions: at 1 µM
Sequence of Serine/threonine-protein kinase Nek6 (Homo sapiens) (Q9HC98 whole entry): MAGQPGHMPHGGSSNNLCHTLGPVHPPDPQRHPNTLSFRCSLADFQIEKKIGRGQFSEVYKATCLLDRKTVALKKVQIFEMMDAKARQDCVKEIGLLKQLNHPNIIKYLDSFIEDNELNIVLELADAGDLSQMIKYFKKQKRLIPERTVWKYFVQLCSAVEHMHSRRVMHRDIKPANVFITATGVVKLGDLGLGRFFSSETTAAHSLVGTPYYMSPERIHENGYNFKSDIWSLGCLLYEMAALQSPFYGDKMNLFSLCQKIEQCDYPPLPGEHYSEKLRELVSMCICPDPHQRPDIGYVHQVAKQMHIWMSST

[4] = molecular target: Serine/threonine-protein kinase Nek6 (Homo sapiens) (UniProt Q9HC98); conditions: at 10 µM
[5] = molecular target: Serine/threonine-protein kinase Nek7 (Homo sapiens) (UniProt Q8TDX7); conditions: at 1 µM
Sequence of Serine/threonine-protein kinase Nek7 (Homo sapiens) (Q8TDX7 whole entry, looked up): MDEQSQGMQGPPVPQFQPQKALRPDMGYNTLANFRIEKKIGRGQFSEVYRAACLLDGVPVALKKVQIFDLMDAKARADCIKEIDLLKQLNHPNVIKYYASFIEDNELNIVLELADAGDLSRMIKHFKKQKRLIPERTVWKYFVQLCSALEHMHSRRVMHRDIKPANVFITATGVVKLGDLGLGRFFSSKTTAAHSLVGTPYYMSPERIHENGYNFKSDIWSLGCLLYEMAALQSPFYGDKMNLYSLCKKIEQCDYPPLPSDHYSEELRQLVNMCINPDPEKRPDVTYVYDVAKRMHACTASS

[6] = molecular target: Serine/threonine-protein kinase Nek7 (Homo sapiens) (UniProt Q8TDX7); conditions: at 10 µM
[7] = molecular target: T1, Serine/threonine-protein kinase NLK (Homo sapiens) (UniProt Q9UBE8); conditions: at 1 µM
T1 sequence (whole entry): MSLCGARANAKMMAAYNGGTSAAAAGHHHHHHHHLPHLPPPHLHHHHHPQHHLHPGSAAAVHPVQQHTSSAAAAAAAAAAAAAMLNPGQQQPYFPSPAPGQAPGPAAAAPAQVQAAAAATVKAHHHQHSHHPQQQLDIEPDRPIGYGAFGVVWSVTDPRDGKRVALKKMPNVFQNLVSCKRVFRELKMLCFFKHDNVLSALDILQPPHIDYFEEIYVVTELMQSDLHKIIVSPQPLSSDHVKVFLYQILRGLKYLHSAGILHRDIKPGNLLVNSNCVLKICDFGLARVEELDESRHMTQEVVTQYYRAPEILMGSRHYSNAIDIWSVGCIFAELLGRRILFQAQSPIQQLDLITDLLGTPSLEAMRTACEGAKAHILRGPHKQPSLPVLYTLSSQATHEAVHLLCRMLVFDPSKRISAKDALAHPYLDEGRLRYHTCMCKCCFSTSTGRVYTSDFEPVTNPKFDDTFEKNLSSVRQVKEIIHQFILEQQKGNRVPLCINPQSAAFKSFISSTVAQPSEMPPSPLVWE

[8] = molecular target: T1, Serine/threonine-protein kinase NLK (Homo sapiens); conditions: at 10 µM
[9] = molecular target: Serine/threonine-protein kinase PAK 2 (Homo sapiens) (UniProt Q13177); conditions: at 1 µM
Sequence of Serine/threonine-protein kinase PAK 2 (Homo sapiens) (Q13177 whole entry): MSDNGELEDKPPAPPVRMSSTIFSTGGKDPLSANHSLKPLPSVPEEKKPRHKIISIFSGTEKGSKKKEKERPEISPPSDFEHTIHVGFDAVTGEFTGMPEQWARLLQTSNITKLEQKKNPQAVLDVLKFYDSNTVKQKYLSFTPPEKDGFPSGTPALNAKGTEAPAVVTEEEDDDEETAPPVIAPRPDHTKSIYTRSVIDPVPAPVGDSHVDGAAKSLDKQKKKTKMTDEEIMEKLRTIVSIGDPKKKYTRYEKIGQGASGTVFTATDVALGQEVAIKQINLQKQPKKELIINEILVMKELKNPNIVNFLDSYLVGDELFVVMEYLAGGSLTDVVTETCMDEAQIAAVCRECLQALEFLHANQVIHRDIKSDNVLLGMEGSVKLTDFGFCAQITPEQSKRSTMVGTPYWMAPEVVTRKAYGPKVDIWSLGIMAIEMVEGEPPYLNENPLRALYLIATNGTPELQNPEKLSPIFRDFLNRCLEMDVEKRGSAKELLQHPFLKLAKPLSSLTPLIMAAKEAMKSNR

[10] = molecular target: Serine/threonine-protein kinase PAK 2 (Homo sapiens) (UniProt Q13177); conditions: at 10 µM

Sequence of Ribosomal protein S6 kinase beta-1 (Homo sapiens) (P23443 whole entry, looked up): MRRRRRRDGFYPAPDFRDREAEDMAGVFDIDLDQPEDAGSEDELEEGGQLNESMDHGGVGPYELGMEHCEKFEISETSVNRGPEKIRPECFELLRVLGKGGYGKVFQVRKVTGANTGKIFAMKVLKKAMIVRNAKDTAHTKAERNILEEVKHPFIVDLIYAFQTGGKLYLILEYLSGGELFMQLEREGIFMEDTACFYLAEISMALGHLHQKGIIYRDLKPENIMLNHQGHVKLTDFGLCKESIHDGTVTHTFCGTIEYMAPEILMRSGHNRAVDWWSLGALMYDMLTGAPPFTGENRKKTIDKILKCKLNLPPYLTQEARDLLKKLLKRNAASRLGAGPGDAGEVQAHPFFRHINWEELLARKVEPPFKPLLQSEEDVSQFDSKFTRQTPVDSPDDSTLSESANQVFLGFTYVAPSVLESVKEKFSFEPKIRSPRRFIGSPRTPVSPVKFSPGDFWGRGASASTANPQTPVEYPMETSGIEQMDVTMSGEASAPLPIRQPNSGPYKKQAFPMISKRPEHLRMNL

| SMILES | residual activity [1] [%] | residual activity [2] [%] | residual activity [3] | residual activity [4] [%] | residual activity [5] | residual activity [6] | residual activity [7] [%] | residual activity [8] [%] | residual activity [9] [%] | residual activity [10] [%] |
| --- | --- | --- | --- | --- | --- | --- | --- | --- | --- | --- |
| COc1cccc(-c2cc(=O)c3ccccc3o2)c1N | 119 | 106 | 114% (inactive) | 114 | 111% (inactive) | 106% (inactive) | 107 | 87 | 103 | 102 |
| CCOc1cc2ncnc(Nc3cccc(Br)c3)c2cc1OCC | 109 | 54 | 112% (inactive) | 125 | 102% (inactive) | 101% (inactive) | 78 | 34 | 102 | 75 |
| O=C(O)c1ccc2c3c1cccc3c(=O)n1c3ccccc3nc21 | 89 | 46 | 109% (inactive) | 101 | 114% (inactive) | 108% (inactive) | 107 | 72 | 101 | 95 |
| COc1cc2ncnc(Nc3ccc(O)c(Br)c3)c2cc1OC | 60 | 31 | 86% (inactive) | 110 | 99% (inactive) | 96% (inactive) | 69 | 30 | 104 | 80 |
| O=C1NC(=O)c2cc(Nc3ccc(F)cc3)c(Nc3ccc(F)cc3)cc21 | 81 | 101 | 112% (inactive) | 111 | 98% (inactive) | 98% (inactive) | 92 | 80 | 107 | 79 |
| CN(C)c1ccc(/C=C2\C(=O)Nc3ccccc32)cc1 | 69 | 29 | 108% (inactive) | 107 | 118% (inactive) | 116% (inactive) | 110 | 88 | 96 | 100 |
| Oc1c2ccccc2c2c3c(cccc13)N=N2 | 55 | 14 | 107% (inactive) | 101 | 99% (inactive) | 89% (inactive) | 78 | 71 | 96 | 86 |
| c1ccc2c(-c3ccncc3)c[nH]c2c1 | 53 | 31 | 95% (inactive) | 110 | 95% (inactive) | 95% (inactive) | 96 | 73 | 98 | 82 |
| COc1ccc(OC)c2c(=S)c3ccccc3[nH]c12 | 115 | 86 | 97% (inactive) | 91 | 103% (inactive) | 97% (inactive) | 85 | 76 | 90 | 73 |
| COc1ccc(S(=O)(=O)N(CCO)c2ccccc2CN(C)C/C=C/c2ccc(Cl)cc2)cc1 | 97 | 78 | 110% (inactive) | 115 | 106% (inactive) | 93% (inactive) | 93 | 92 | 97 | 86 |
| O=c1c2ccccc2[nH]c(=S)n1CCN1CCC(=C(c2ccc(F)cc2)c2ccc(F)cc2)CC1 | 79 | 42 | 99% (inactive) | 107 | 103% (inactive) | 94% (inactive) | 111 | 93 | 103 | 103 |
| O=C1Nc2ccc(Br)cc2/C1=C\c1cc2c([nH]1)CCCC2 | 84 | 51 | 104% (inactive) | 102 | 101% (inactive) | 102% (inactive) | 97 | 97 | 113 | 100 |
| CNc1cc2c(Nc3cccc(Br)c3)ncnc2cn1 | 126 | 145 | 94% (inactive) | 108 | 94% (inactive) | 95% (inactive) | 87 | 45 | 111 | 99 |
| Oc1ccc(-c2nc(-c3ccc(F)cc3)c(-c3ccncc3)[nH]2)cc1 | 72 | 25 | 105% (inactive) | 110 | 114% (inactive) | 103% (inactive) | 49 | 13 | 95 | 85 |
| CCN(CC)CCCCN1c2ccccc2Oc2ccc(Cl)cc21 | 79 | 90 | 106% (inactive) | 113 | 116% (inactive) | 115% (inactive) | 113 | 96 | 117 | 120 |
| CO[C@@H]1[C@H](N(C)C(=O)c2ccccc2)C[C@H]2O[C@]1(C)n1c3ccccc3c3c4c(c5c6ccccc6n2c5c31)C(=O)NC4 | 4 | 1 | 93% (inactive) | 92 | 91% (inactive) | 82% (inactive) | 90 | 73 | 72 | 50 |

| SMILES | residual activity [1] [%] | residual activity [2] [%] | residual activity [3] | residual activity [4] [%] | residual activity [5] | residual activity [6] | residual activity [7] [%] | residual activity [8] [%] | residual activity [9] [%] | residual activity [10] [%] |
| --- | --- | --- | --- | --- | --- | --- | --- | --- | --- | --- |
| COc1ccc(C(=O)Nc2sc3c(c2C(N)=O)CCCC3)cc1OC | 106 | 83 | 90% (inactive) | 103 | 87% (inactive) | 83% (inactive) | 88 | 90 | 96 | 90 |
| COc1cc2ncnc(Nc3ccc(Oc4ccccc4)cc3)c2cc1OC | 92 | 88 | 97% (inactive) | 118 | 97% (inactive) | 112% (inactive) | 96 | 82 | 98 | 87 |
| Oc1n[nH]c2nnc(-c3c(-c4ccccc4)nn4ccccc34)cc12 | 106 | 96 | 103% (inactive) | 110 | 100% (inactive) | 96% (inactive) | 90 | 86 | 94 | 99 |
| NC(=O)c1ccc2[nH]c(-c3ccc(Oc4ccc(Cl)cc4)cc3)nc2c1 | 92 | 90 | 117% (inactive) | 113 | 102% (inactive) | 104% (inactive) | 88 | 59 | 111 | 82 |
| O=C1NC(=O)c2c1c1c3ccccc3[nH]c1c1[nH]c3cc(Br)ccc3c21 | 92 | 52 | 121% (inactive) | 117 | 103% (inactive) | 89% (inactive) | 82 | 93 | 122 | 106 |
| CC(C)n1cnc2/c(=N/c3cccc(Cl)c3)nc(NCCO)[nH]c21 | 36 | 15 | 118% (inactive) | 98 | 102% (inactive) | 84% (inactive) | 88 | 70 | 109 | 98 |
| O=C(Nc1cccc(Nc2cc(Nc3cccc(C(F)(F)F)c3)ncn2)c1)C1CC1 | 92 | 110 | 99% (inactive) | 126 | 95% (inactive) | 93% (inactive) | 63 | 27 | 116 | 83 |
| Ic1cccc(CSc2nnc(-c3ccncc3)o2)c1 | 55 | 32 | 113% (inactive) | 115 | 101% (inactive) | 81% (inactive) | 89 | 89 | 104 | 92 |
| O=c1cc(-c2cccc3c2Sc2ccccc2S3)oc(N2CCOCC2)c1 | 119 | 93 | 108% (inactive) | 122 | 109% (inactive) | 140% (inactive) | 101 | 101 | 113 | 95 |
| Cc1cc2ncc(-c3ccccc3)nc2cc1C | 80 | 52 | 104% (inactive) | 102 | 106% (inactive) | 101% (inactive) | 105 | 91 | 97 | 94 |
| CC(=O)O/N=C1\C(=C2\C(=O)Nc3cc(Br)ccc32)Nc2ccccc21 | 84 | 36 | 108% (inactive) | 110 | 98% (inactive) | 111% (inactive) | 90 | 80 | 104 | 100 |
| CC(C)n1cnc2c(NCc3ccccc3)nc(NCCCO)nc21 | 105 | 100 | 107% (inactive) | 115 | 101% (inactive) | 95% (inactive) | 95 | 86 | 106 | 100 |
| CO[C@H]1[C@@H](OC)C[C@H](C)[C@@H](OC)C2=CC(=O)C=C(NC(=O)/C(C)=C/C=C/[C@H](OC)[C@@H](OC(N)=O)/C(C)=C/[C@@H]1C)C2=O | 75 | 43 | 103% (inactive) | 112 | 89% (inactive) | 76% (inactive) | 110 | 83 | 108 | 83 |
| Cc1nc2cc3nc(-c4cccs4)cnc3cc2n1C | 98 | 112 | 104% (inactive) | 112 | 102% (inactive) | 107% (inactive) | 104 | 95 | 99 | 86 |
| C[C@@H](N)[C@H]1CC[C@H](C(=O)Nc2ccncc2)CC1 | 101 | 71 | 106% (inactive) | 107 | 111% (inactive) | 112% (inactive) | 100 | 101 | 106 | 104 |
| CO[C@H]1C[C@@H]2CC[C@@H](C)[C@@](O)(O2)C(=O)C(=O)N2CCCC[C@H]2C(=O)O[C@H]([C@H](C)C[C@@H]2CC[C@@H](O)[C@H](OC)C2)CC(=O)[C@H](C)/C=C(\C)[C@@H](O)[C@@H](OC)C(=O)[C@H](C)C[C@H](C)/C=C/C=C/C=C/1C | 92 | 147 | 97% (inactive) | 118 | 97% (inactive) | 115% (inactive) | 101 | 91 | 101 | 95 |
